In all, about 2,900 compounds were measured (“NF-kB SEAP reporter activity, fold change vs agonist alone”: median about 0.99, highest 2% from about 2.6 on). The entries come from a sample that favours the highest values as a whole.
How the values were obtained:
RAW-Dual [1] = assay: NF-kB SEAP reporter activity, fold change vs agonist alone; higher = enhanced NF-kB activity
Outline: (§1)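 Reporter activity is given as fold change relative to agonist-alone wells. To measure it, 50 nL of library stock was pin-tooled onto RAW-Dual macrophages (50,000 cells/well, DMEM, 384-well plates), a PRR agonist followed 1 h later, and cells stayed at 37 °C, 5% CO2. Twenty hours on, supernatant was assayed for IRF (QuantiLuc luminescence) and NF-κB (QuantiBlue, 620 nm absorbance), and wells under 70% of agonist-control IncuCyte confluency in both mask sets were marked cytotoxic.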

RAW-Dual [2] = assay: NF-kB SEAP reporter activity, fold change vs agonist alone; cytotoxicity flag (confluency mask): not cytotoxic; higher = enhanced NF-kB activity
Outline: as §1

RAW-Dual [3] = assay: NF-kB SEAP reporter activity, fold change vs agonist alone; cytotoxicity flag (confluency mask): cytotoxic (confluency <70% of control); higher = enhanced NF-kB activity
Outline: as §1

[4] = library stock concentration (final ~1000-fold dilution): 10 mM, cytotoxicity flag (confluency mask): not cytotoxic, agonist: Imiquimod (TLR7) […]
[5] = library stock concentration (final ~1000-fold dilution): 10 mM, cytotoxicity flag (confluency mask): not cytotoxic, agonist: MPLA (TLR4) […]
[6] = agonist: ODN 1826 (TLR9) 0.5 ug/mL
[7] = agonist: Pam2CSK4 (TLR2/6) 0.1 ug/mL
[8] = agonist: Pam3CSK4 (TLR2/1) 0.1 ug/mL
[9] = library stock concentration (final ~1000-fold dilution): 10 mM, cytotoxicity flag (confluency mask): cytotoxic (confluency <70% of control), agonist: Imiquimod (TLR7) […]
[10] = library stock concentration (final ~1000-fold dilution): 10 mM, cytotoxicity flag (confluency mask): cytotoxic (confluency <70% of control), agonist: MPLA (TLR4) […]

Structure (SMILES): CCOC1OC(=O)CC1NC(=O)C1CCCN1C(=O)C(NC(=O)c1ccc(N)c(Cl)c1)C(C)(C)C (stereo unspecified)
- NF-kB SEAP reporter activity (RAW-Dual [1]; [4]): 0.911
- NF-kB SEAP reporter activity (RAW-Dual [1]; [5]): 0.995

Structure (SMILES): CCOC1OC(=O)CC1NC(=O)C1CCCN1C(=O)C(NC(=O)c1ccc(N)c(Cl)c1)C(C)(C)C (stereo unspecified) (library stock concentration (final ~1000-fold dilution): 10 mM)
- NF-kB SEAP reporter activity (RAW-Dual [2]; agonist: LPS (TLR4) 0.1 ug/mL): 0.973
- NF-kB SEAP reporter activity (RAW-Dual [2]; [6]): 1
- NF-kB SEAP reporter activity (RAW-Dual [2]; [7]): 1
- NF-kB SEAP reporter activity (RAW-Dual [2]; [8]): 0.976

Structure (SMILES): N#CC1CC2CC2N1C(=O)C(N)C12CC3CC(CC(O)(C3)C1)C2 (stereo unspecified) (library stock concentration (final ~1000-fold dilution): 10 mM)
- NF-kB SEAP reporter activity (RAW-Dual [2]; agonist: LPS (TLR4) 0.1 ug/mL): 1.1
- NF-kB SEAP reporter activity (RAW-Dual [2]; [6]): 0.964
- NF-kB SEAP reporter activity (RAW-Dual [2]; [7]): 0.892
- NF-kB SEAP reporter activity (RAW-Dual [2]; [8]): 1.05

Structure (SMILES): N#CC1CC2CC2N1C(=O)C(N)C12CC3CC(CC(O)(C3)C1)C2 (stereo unspecified)
- NF-kB SEAP reporter activity (RAW-Dual [1]; [4]): 0.914
- NF-kB SEAP reporter activity (RAW-Dual [1]; [5]): 0.875

Structure (SMILES): CCn1c(-c2nonc2N)nc2c(C#CC(C)(C)O)ncc(OCC3CCCNC3)c21 (stereo unspecified)
- NF-kB SEAP reporter activity (RAW-Dual [1]; [4]): 1.87
- NF-kB SEAP reporter activity (RAW-Dual [1]; [5]): 1.95

Structure (SMILES): CCn1c(-c2nonc2N)nc2c(C#CC(C)(C)O)ncc(OCC3CCCNC3)c21 (stereo unspecified) (library stock concentration (final ~1000-fold dilution): 10 mM)
- NF-kB SEAP reporter activity (RAW-Dual [2]; agonist: LPS (TLR4) 0.1 ug/mL): 1.91
- NF-kB SEAP reporter activity (RAW-Dual [2]; [6]): 0.943
- NF-kB SEAP reporter activity (RAW-Dual [2]; [7]): 1.73
- NF-kB SEAP reporter activity (RAW-Dual [2]; [8]): 1.89

Structure (SMILES): CC(C)Cc1ccc(C(C)C(=O)O)cc1.NCCCCC(N)C(=O)O (stereo unspecified) (library stock concentration (final ~1000-fold dilution): 10 mM water)
- NF-kB SEAP reporter activity (RAW-Dual [2]; agonist: LPS (TLR4) 0.1 ug/mL): 1.42
- NF-kB SEAP reporter activity (RAW-Dual [2]; [6]): 1.2
- NF-kB SEAP reporter activity (RAW-Dual [2]; [7]): 1.54
- NF-kB SEAP reporter activity (RAW-Dual [2]; [8]): 1.39

Structure (SMILES): CC(C)Cc1ccc(C(C)C(=O)O)cc1.NCCCCC(N)C(=O)O (stereo unspecified)
- NF-kB SEAP reporter activity (RAW-Dual [1]; library stock concentration (final ~1000-fold dilution): 10 mM water, cytotoxicity flag (confluency mask): not cytotoxic, agonist: Imiquimod (TLR7) […]): 0.969
- NF-kB SEAP reporter activity (RAW-Dual [1]; library stock concentration (final ~1000-fold dilution): 10 mM water, cytotoxicity flag (confluency mask): not cytotoxic, agonist: MPLA (TLR4) […]): 1.08

Structure (SMILES): CCCCc1nc2cc(/C=C/C(=O)NO)ccc2n1CCN(CC)CC
- NF-kB SEAP reporter activity (RAW-Dual [1]; [9]): 2.43
- NF-kB SEAP reporter activity (RAW-Dual [1]; [10]): 2.67

Structure (SMILES): CCCCc1nc(-c2ccc(OCCCN(CC)CC)cc2)cn1-c1ccc(Oc2ccc(Cl)cc2)cc1
- NF-kB SEAP reporter activity (RAW-Dual [1]; [9]): 1.53
- NF-kB SEAP reporter activity (RAW-Dual [1]; [10]): 1.02

Structure (SMILES): CCCCc1nc2cc(/C=C/C(=O)NO)ccc2n1CCN(CC)CC (library stock concentration (final ~1000-fold dilution): 10 mM)
- NF-kB SEAP reporter activity (RAW-Dual [3]; agonist: LPS (TLR4) 0.1 ug/mL): 4.93
- NF-kB SEAP reporter activity (RAW-Dual [3]; [6]): 1.54
- NF-kB SEAP reporter activity (RAW-Dual [3]; [7]): 0.93
- NF-kB SEAP reporter activity (RAW-Dual [3]; [8]): 1.99

Structure (SMILES): CCCCc1nc(-c2ccc(OCCCN(CC)CC)cc2)cn1-c1ccc(Oc2ccc(Cl)cc2)cc1 (library stock concentration (final ~1000-fold dilution): 10 mM)
- NF-kB SEAP reporter activity (RAW-Dual [3]; agonist: LPS (TLR4) 0.1 ug/mL): 0.281
- NF-kB SEAP reporter activity (RAW-Dual [3]; [6]): 0.683
- NF-kB SEAP reporter activity (RAW-Dual [3]; [7]): 0.225
- NF-kB SEAP reporter activity (RAW-Dual [3]; [8]): 0.192

Structure (SMILES): CN1C2CCC1CC(OC(c1ccccc1)c1ccccc1)C2.CS(=O)(=O)O (stereo unspecified)
- NF-kB SEAP reporter activity (RAW-Dual [1]; [4]): 1.89
- NF-kB SEAP reporter activity (RAW-Dual [1]; [5]): 1.29

Structure (SMILES): CN1C2CCC1CC(OC(c1ccccc1)c1ccccc1)C2.CS(=O)(=O)O (stereo unspecified) (library stock concentration (final ~1000-fold dilution): 10 mM)
- NF-kB SEAP reporter activity (RAW-Dual [2]; agonist: LPS (TLR4) 0.1 ug/mL): 1.24
- NF-kB SEAP reporter activity (RAW-Dual [2]; [6]): 0.721
- NF-kB SEAP reporter activity (RAW-Dual [2]; [7]): 0.896
- NF-kB SEAP reporter activity (RAW-Dual [2]; [8]): 1.02

Structure (SMILES): CC(NC(=O)CCC(F)(F)F)C(=O)NC1C(=O)N(CCO)c2ncccc2-c2ccccc21 (stereo unspecified) (library stock concentration (final ~1000-fold dilution): 10 mM)
- NF-kB SEAP reporter activity (RAW-Dual [2]; agonist: LPS (TLR4) 0.1 ug/mL): 1.05
- NF-kB SEAP reporter activity (RAW-Dual [2]; [6]): 0.863
- NF-kB SEAP reporter activity (RAW-Dual [2]; [7]): 0.99
- NF-kB SEAP reporter activity (RAW-Dual [2]; [8]): 1.16

Structure (SMILES): CC(NC(=O)CCC(F)(F)F)C(=O)NC1C(=O)N(CCO)c2ncccc2-c2ccccc21 (stereo unspecified)
- NF-kB SEAP reporter activity (RAW-Dual [1]; [4]): 0.822
- NF-kB SEAP reporter activity (RAW-Dual [1]; [5]): 1.06

Structure (SMILES): CNCCCC12CCC(c3ccccc31)c1ccccc12.Cl (library stock concentration (final ~1000-fold dilution): 10 mM)
- NF-kB SEAP reporter activity (RAW-Dual [2]; agonist: LPS (TLR4) 0.1 ug/mL): 1.55
- NF-kB SEAP reporter activity (RAW-Dual [2]; [6]): 0.443
- NF-kB SEAP reporter activity (RAW-Dual [2]; [7]): 0.537
- NF-kB SEAP reporter activity (RAW-Dual [2]; [8]): 0.603

Structure (SMILES): CNCCCC12CCC(c3ccccc31)c1ccccc12.Cl
- NF-kB SEAP reporter activity (RAW-Dual [1]; [4]): 1.4
- NF-kB SEAP reporter activity (RAW-Dual [1]; [5]): 1.37

Structure (SMILES): CC(=O)c1ccc2c(c1)c1cc(C(C)=O)ccc1n2CCNC(C)C.Cl (library stock concentration (final ~1000-fold dilution): 10 mM)
- NF-kB SEAP reporter activity (RAW-Dual [3]; agonist: LPS (TLR4) 0.1 ug/mL): 0.329
- NF-kB SEAP reporter activity (RAW-Dual [3]; [6]): 0.209
- NF-kB SEAP reporter activity (RAW-Dual [3]; [7]): 0.0686
- NF-kB SEAP reporter activity (RAW-Dual [3]; [8]): 0.155

Structure (SMILES): CC(=O)c1ccc2c(c1)c1cc(C(C)=O)ccc1n2CCNC(C)C.Cl
- NF-kB SEAP reporter activity (RAW-Dual [1]; [9]): 0.156
- NF-kB SEAP reporter activity (RAW-Dual [1]; [10]): 0.26

Structure (SMILES): CC1(C)OC2COC3(COS(N)(=O)=O)OC(C)(C)OC3C2O1 (stereo unspecified)
- NF-kB SEAP reporter activity (RAW-Dual [1]; [4]): 0.928
- NF-kB SEAP reporter activity (RAW-Dual [1]; [5]): 0.824

Structure (SMILES): CC1(C)OC2COC3(COS(N)(=O)=O)OC(C)(C)OC3C2O1 (stereo unspecified) (library stock concentration (final ~1000-fold dilution): 10 mM)
- NF-kB SEAP reporter activity (RAW-Dual [2]; agonist: LPS (TLR4) 0.1 ug/mL): 0.898
- NF-kB SEAP reporter activity (RAW-Dual [2]; [6]): 1.01
- NF-kB SEAP reporter activity (RAW-Dual [2]; [7]): 0.955
- NF-kB SEAP reporter activity (RAW-Dual [2]; [8]): 1.12

Structure (SMILES): COc1c(O)c(C)cc2c1C(=O)c1c(O)cccc1C2=O
- NF-kB SEAP reporter activity (RAW-Dual [1]; [4]): 0.981
- NF-kB SEAP reporter activity (RAW-Dual [1]; [5]): 1.08

Structure (SMILES): COc1ccc(S(=O)(=O)Nc2cc(-c3c(O)ccc4ccccc34)c(O)c3ccccc23)cc1
- NF-kB SEAP reporter activity (RAW-Dual [1]; [4]): 1.17
- NF-kB SEAP reporter activity (RAW-Dual [1]; [5]): 1.61

Structure (SMILES): COc1c(O)c(C)cc2c1C(=O)c1c(O)cccc1C2=O (library stock concentration (final ~1000-fold dilution): 10 mM)
- NF-kB SEAP reporter activity (RAW-Dual [2]; agonist: LPS (TLR4) 0.1 ug/mL): 1.19
- NF-kB SEAP reporter activity (RAW-Dual [2]; [6]): 1.02
- NF-kB SEAP reporter activity (RAW-Dual [2]; [7]): 1.04
- NF-kB SEAP reporter activity (RAW-Dual [2]; [8]): 1.01

Structure (SMILES): COc1ccc2cccc(CCNC(C)=O)c2c1
- NF-kB SEAP reporter activity (RAW-Dual [1]; [4]): 0.972
- NF-kB SEAP reporter activity (RAW-Dual [1]; [5]): 0.963

— the supplement of paper PMC10037445
